This note sets out measurements from ChEMBL document CHEMBL1961873, “Compounds: GSK PKIS; Assays: Nanosyn kinase panel” (2012).

The structures appear in SMILES notation.

As usually defined, the inhibition is the change of the read-out against control, counted positive when it falls.

In assay [1] the target is RAC-alpha serine/threonine-protein kinase (Homo sapiens) (UniProt P31749). The following applies: at 0.1 µM.
Assay [2] shares this target. The following applies: at 1 µM.
Assay [3] has as its target RAC-beta serine/threonine-protein kinase (Homo sapiens) (UniProt P31751). The following applies: at 0.1 µM.
Assay [4] has the same target. The following applies: at 1 µM.
Assay [5] has as its target RAC-gamma serine/threonine-protein kinase (Homo sapiens) (UniProt Q9Y243). The following applies: at 0.1 µM.
Assay [6] has the same target. The following applies: at 1 µM.
Assay [7] concerns the target G protein-coupled receptor kinase 6 (Homo sapiens) (UniProt P43250). The following applies: at 0.1 µM.
For assay [8] the target is unchanged. The following applies: at 1 µM.
Assay [9] has as its target T1, Rhodopsin kinase GRK7 (Homo sapiens) (UniProt Q8WTQ7).
T1 sequence (whole entry): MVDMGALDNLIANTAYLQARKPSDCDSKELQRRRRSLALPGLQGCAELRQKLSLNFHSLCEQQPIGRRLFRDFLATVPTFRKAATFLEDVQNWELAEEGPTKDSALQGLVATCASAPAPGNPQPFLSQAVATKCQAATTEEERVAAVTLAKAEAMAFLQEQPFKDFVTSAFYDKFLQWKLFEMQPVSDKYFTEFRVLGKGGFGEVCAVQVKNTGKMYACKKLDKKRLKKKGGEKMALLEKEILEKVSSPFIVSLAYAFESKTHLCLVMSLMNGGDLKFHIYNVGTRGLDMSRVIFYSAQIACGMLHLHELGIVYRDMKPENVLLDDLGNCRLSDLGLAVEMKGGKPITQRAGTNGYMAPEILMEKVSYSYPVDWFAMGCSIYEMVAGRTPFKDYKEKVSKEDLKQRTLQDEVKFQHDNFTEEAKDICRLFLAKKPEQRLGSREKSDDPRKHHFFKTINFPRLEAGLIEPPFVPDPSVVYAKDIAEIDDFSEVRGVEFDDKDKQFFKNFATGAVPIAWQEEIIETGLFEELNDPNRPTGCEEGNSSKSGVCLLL
The following applies: at 0.1 µM.

Assay [10] deals with T1, Rhodopsin kinase GRK7 (Homo sapiens). The following applies: at 1 µM.

Sequence of RAC-alpha serine/threonine-protein kinase (Homo sapiens) (P31749 whole entry): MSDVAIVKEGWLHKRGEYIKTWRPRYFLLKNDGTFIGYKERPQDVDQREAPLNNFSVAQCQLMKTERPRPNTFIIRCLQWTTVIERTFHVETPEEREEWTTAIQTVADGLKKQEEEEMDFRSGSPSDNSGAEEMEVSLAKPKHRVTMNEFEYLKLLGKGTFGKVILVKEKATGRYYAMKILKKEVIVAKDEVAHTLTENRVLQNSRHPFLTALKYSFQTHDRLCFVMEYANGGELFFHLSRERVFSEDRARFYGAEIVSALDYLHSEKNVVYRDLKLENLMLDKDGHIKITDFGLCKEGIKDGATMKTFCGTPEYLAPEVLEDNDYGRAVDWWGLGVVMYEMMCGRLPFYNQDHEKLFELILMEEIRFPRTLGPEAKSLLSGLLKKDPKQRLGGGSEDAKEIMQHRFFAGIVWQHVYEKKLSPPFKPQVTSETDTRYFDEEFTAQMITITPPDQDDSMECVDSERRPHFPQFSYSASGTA
Sequence of RAC-beta serine/threonine-protein kinase (Homo sapiens) (P31751 whole entry): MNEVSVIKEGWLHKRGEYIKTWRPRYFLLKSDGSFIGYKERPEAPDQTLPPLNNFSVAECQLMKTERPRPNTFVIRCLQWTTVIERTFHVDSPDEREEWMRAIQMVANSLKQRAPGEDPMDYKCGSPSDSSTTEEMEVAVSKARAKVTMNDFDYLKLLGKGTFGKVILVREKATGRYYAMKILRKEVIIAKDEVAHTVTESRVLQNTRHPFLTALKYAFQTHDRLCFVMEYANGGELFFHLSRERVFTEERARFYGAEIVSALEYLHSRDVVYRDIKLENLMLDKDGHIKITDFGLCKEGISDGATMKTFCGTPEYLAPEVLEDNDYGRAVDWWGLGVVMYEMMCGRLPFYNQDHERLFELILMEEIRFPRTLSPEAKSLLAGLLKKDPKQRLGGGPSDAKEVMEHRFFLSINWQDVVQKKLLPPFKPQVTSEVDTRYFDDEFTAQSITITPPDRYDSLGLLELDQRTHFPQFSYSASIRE
Sequence of RAC-gamma serine/threonine-protein kinase (Homo sapiens) (Q9Y243 whole entry): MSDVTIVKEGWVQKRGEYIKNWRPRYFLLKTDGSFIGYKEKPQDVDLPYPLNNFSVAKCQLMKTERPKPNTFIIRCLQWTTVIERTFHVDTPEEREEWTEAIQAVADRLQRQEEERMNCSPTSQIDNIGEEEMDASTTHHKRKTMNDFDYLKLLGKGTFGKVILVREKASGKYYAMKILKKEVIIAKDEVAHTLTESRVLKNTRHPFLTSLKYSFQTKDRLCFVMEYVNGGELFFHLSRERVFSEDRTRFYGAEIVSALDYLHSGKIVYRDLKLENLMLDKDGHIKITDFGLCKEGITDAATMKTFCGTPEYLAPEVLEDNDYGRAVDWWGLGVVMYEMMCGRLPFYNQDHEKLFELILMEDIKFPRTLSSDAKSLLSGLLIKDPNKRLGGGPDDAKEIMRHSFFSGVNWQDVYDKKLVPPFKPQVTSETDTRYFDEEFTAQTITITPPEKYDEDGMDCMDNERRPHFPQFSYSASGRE
Sequence of G protein-coupled receptor kinase 6 (Homo sapiens) (P43250 whole entry, looked up): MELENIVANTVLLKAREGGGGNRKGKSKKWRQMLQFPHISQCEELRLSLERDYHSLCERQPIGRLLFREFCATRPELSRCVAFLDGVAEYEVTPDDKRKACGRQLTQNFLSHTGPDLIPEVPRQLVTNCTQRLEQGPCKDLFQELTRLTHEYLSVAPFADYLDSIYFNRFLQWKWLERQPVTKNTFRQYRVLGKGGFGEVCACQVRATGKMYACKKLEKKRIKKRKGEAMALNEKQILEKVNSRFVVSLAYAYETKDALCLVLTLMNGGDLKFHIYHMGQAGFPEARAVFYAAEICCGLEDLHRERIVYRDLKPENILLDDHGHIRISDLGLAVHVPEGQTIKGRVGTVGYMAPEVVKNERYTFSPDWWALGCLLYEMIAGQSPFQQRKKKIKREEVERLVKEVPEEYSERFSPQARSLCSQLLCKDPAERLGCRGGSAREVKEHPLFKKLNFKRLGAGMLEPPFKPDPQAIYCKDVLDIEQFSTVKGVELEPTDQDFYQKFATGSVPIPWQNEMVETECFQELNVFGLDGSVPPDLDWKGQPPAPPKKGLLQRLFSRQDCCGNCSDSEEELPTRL

Take `CCS(=O)(=O)c1ccc(OC)c(Nc2ncc(-c3cccc(OC)c3)o2)c1`: the inhibition in assay [1] was 0.36%; in [2] it was 0.85%; in assay [3], 1.41%; in assay [4] it was 0.82%; in assay [5], 1.04%; in [6] it was -0.57%. Moreover, the inhibition in assay [7] is -1.06%; in [8], -5%; in [9] it was -0.18%; in [10], -8.47%.
`Cc1ccc(NC(=O)CC2CC2)cc1-c1ccc(C(=O)NCC2CC2)cc1`: the inhibition in assay [1] came out at 0.17%; in assay [2], 0.7%; in assay [3] it was 1.47%; in assay [4], 1.58%; in assay [5] it was 1.47%; in [6] it was 1.65%. Besides, the inhibition in assay [7] came to 2.05%; in assay [8], 6.65%; in assay [9], 0.94%; in [10], 0.75%.
Take `Cc1ccc(C(=O)NC2CC2)cc1-c1ccc2[nH]ncc2c1`: the inhibition in assay [1] was -2.21%; in assay [2], -1.97%; in assay [3], -3.64%; in [4] it was -3.23%; in assay [5], -4.12%; in assay [6], 0.95%. Further, the inhibition in [7] was 1.1%; in [8] it was -1.57%; in [9] it was -1.33%; in assay [10] it was -8.83%.
With `N#Cc1c(NC(=O)c2ccccc2F)sc2c1CCCC2`, the inhibition in [1] is -0.97%; in assay [2] it was -1.21%; in assay [3], -1.71%; in [4], -1.01%; in assay [5], -1.05%; in assay [6], -0.44%. Moreover, the inhibition in [7] is 1.29%; in [8] it was 2.2%; in assay [9], 2.28%; in assay [10], -1.97%.
With `COc1cc(/C=N/Nc2ncnc3c2cnn3C(C)C)ccc1O`, the inhibition in assay [1] was -0.05%; in [2], -2.56%; in [3] it was 0.47%; in [4] it was -1.58%; in [5] it was 0.98%; in [6], -1.46%. Further, the inhibition in assay [7] came to 4.24%; in assay [8], 77.6%; in assay [9], 1.66%; in assay [10], 7.37%.
In the case of `NS(=O)(=O)c1ccc(Nc2cc(-c3cccc(O)c3)n[nH]2)cc1`, the inhibition in assay [1] stood at 0.91%; in [2] it was 0.58%; in [3], 1.64%; in [4], 3.28%; in [5], 2.49%; in assay [6] it was 1.75%. In addition, the inhibition in assay [7] was 1.19%; in assay [8], 3.55%; in assay [9], 3.02%; in assay [10], 5.39%.
On to `COc1cc2ncn(-c3cc(OCc4ccccc4S(C)(=O)=O)c(C#N)s3)c2cc1OC`, for which the inhibition stood at 1.44% in assay [1]; 1.02% in [2]; 2.07% in assay [3]; 1.33% in assay [4]; 2.7% in assay [5]; 1.68% in assay [6]. Also, the inhibition in assay [7] is 13.8%; in [8], 3.6%; in [9] it was 8.51%; in assay [10] it was 40.4%.
Take `OCc1ccc(-c2nc(-c3ccccn3)c(-c3ccc4c(c3)OCO4)[nH]2)cc1`: the inhibition in assay [1] came to 1.19%; in assay [2], 1.53%; in assay [3], 2.08%; in assay [4], 2.51%; in [5], 1.57%; in assay [6] it was 0.86%. For the same compound, the inhibition was 0.03% in assay [7], 1.18% in assay [8], 2.93% in [9] and -2.28% in assay [10].
Regarding `O=S(=O)(CCOCc1ccc(-c2ccc3ncnc(Nc4ccc(OCc5cccc(F)c5)c(Cl)c4)c3c2)o1)c1ccccc1`, the inhibition in [1] was -0.1%; in [2], -0.35%; in assay [3], 0.2%; in assay [4], 1.21%; in assay [5], -0.84%; in assay [6], 3.06%. For the same compound, the inhibition in assay [7] amounted to 0.84%; in [8], 0.78%; in assay [9], 7.97%; in assay [10] it was 4.68%.
As to `NC(=O)c1sc(-n2cnc3ccccc32)cc1OCc1ccccc1Br`, the inhibition in assay [1] worked out at 1.72%; in assay [2] it was 1.07%; in assay [3], 0.68%; in assay [4] it was 3.59%; in [5], 1.82%; in assay [6], 4.09%. Moreover, the inhibition in [7] stood at 1.41%; in assay [8], 3.01%; in [9], 9.12%; in assay [10], 4.5%.
With `Cc1cc(O)cc(C)c1/C=C/c1cncc(C(=O)N(C)C)c1`, the inhibition in [1] came out at 0.52%; in [2], 0.6%; in [3], 2.14%; in [4], 0.78%; in [5] it was 1.44%; in assay [6], 1.3%. For the same compound, the inhibition was 3.76% in assay [7], 0.05% in [8], 0% in assay [9] and -6.95% in assay [10].
In the case of `Cc1nc(-c2ccccc2)n2nc(NCCCN3CCOCC3)ncc12`, the inhibition in assay [1] was 0.61%; in assay [2], 0.11%; in [3], 0.45%; in assay [4], 2.03%; in [5] it was 0.57%; in [6], 4.13%. In addition, the inhibition worked out at 3.41% in [7], 0.49% in assay [8], 5.84% in assay [9] and 2.44% in assay [10].
Take `Cc1cc(Cl)cc2c1NC(=O)C2=NNc1ccc(S(N)(=O)=O)cc1`: the inhibition in assay [1] is 0.38%; in [2], 0.03%; in [3] it was 0.6%; in [4], 1.11%; in assay [5], 0.3%; in assay [6] it was 0.71%. For the same compound, the inhibition in assay [7] amounted to 7.71%; in assay [8], 11%; in [9], 5.48%; in assay [10], 13.2%.
On to `COc1ccc2ncnc(Nc3ccc(OCc4ccccc4)cc3)c2c1`, for which the inhibition is 0.35% in assay [1]; -0.14% in assay [2]; 0.26% in assay [3]; 0.34% in assay [4]; 0.84% in assay [5]; 1.52% in [6]. In addition, the inhibition was found to be 1.69% in [7], 5.27% in [8], 2.31% in [9] and 6.57% in assay [10].
With `NS(=O)(=O)c1ccc(NC=C2C(=O)Nc3ccc4ncsc4c32)cc1`, the inhibition was 1.23% in assay [1]; -0.15% in assay [2]; 2.3% in assay [3]; 2.59% in assay [4]; 0.79% in [5]; 2.77% in assay [6]. Also, the inhibition amounted to 6.28% in assay [7], 35.5% in assay [8], 6.78% in [9] and 22.4% in assay [10].
For the compound `CN(C)C(=O)O[C@@H]1CN[C@@H](C#Cc2cc3ncnc(Nc4ccc(OCc5cccc(F)c5)c(Cl)c4)c3s2)C1`, the inhibition in assay [1] is -0.54%; in assay [2], -0.11%; in [3], 0%; in assay [4], -1.02%; in assay [5], -0.71%; in assay [6], 0.16%. The inhibition is 0.14% in assay [7], -1.42% in [8], -2.8% in [9] and 11.4% in assay [10].
Consider `COc1cccc(-n2ncc3c(N/N=C/c4ccc(C)cc4)ncnc32)c1`, for which the inhibition in [1] is 1.26%; in [2] it was 0.76%; in assay [3] it was 1.76%; in [4], 1.75%; in [5], 0.43%; in [6], 1.94%. Also, the inhibition in assay [7] came to 4.73%; in assay [8] it was 5.93%; in [9], 11.7%; in [10] it was 7.9%.
